Out of some 16,000 compounds screened, about 5,100 (32%) were called active. Not shown: some 25% with an inconclusive outcome. The call rests on the fitted dose curve; in most records, active means well fitted curve in the direction sought with a large enough effect; inconclusive means small, poorly fitted or top-dose-only effect, or effect the other way; inactive means no such curve, though single readings can be large or run the other way. The list shows a part of the results.
target: Cytochrome P450 3A4 (Homo sapiens) (UniProt P08684); assay: Cytochrome panel assay with activity outcomes; details: recombinant CYP, pro-luciferin dealkylation, luminescence, p450-cyp3a4; series mostly up to 57.1 µM
Sequence (P08684 whole entry, looked up): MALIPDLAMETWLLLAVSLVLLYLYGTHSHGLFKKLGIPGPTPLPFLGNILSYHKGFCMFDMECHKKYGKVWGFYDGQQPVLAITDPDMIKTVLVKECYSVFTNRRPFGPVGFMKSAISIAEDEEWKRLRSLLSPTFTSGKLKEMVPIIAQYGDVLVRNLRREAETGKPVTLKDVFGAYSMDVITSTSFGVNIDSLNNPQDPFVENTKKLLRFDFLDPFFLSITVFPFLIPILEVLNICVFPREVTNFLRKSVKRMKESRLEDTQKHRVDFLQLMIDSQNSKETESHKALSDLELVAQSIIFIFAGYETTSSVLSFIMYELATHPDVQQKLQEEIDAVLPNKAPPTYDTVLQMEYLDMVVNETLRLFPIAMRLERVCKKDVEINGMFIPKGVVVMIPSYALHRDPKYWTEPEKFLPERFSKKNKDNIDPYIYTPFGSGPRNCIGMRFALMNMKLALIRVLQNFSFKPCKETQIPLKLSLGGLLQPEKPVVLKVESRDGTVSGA
On the % scale 0 is the no-effect control and ±100 the full control effect.

AC50, active:
COc1ccc2c(c1)c(CC(=O)N1CCOCC1)c(C)n2C(=O)c1ccc(Cl)cc1 5.01 µM
Cc1cnc(CNc2ncnc3ccc(-c4ccc(N(C)C)cc4)cc23)cn1 10 µM
O=C(CSc1n[nH]c(-c2ccccc2O)n1)N1CCCc2ccccc21 3.16 µM
Cc1cccc(NC(=S)N/N=C/c2ccc([N+](=O)[O-])s2)c1 22.4 µM
Cc1ccc(-n2c(C)cc(C(=O)CSc3n[nH]c(N)n3)c2C)cc1 10 µM
CCCc1nnc(NC(=O)C(CC)OC(=O)c2cc(C)nc3ccccc23)s1 (stereo unspecified) 12.6 µM
CNc1ncncc1-c1ccc(C(=O)N(C)C)cc1 5.01 µM
c1ncc(-c2ccc3c(c2)OCO3)c(NCCc2cnc[nH]2)n1 0.794 µM
Cc1cccc(CNc2cc(-c3c(C)noc3C)ncn2)c1 5.01 µM
O=C(c1cc(C(F)(F)F)cc(C(F)(F)F)c1)N1CCC[C@@]2(CCN(c3ccccn3)C2)C1 3.98 µM
c1ccc(CNc2nc(-c3ccoc3)nc3ccccc23)cc1 12.6 µM
O=C(c1cnccn1)N1CCC[C@@]2(CCN(c3cccc(-c4ccccc4)c3)C2)C1 3.98 µM
Cc1cc(N2CCN(C)CC2)nc2ccc(NC(=O)CCC(=O)NCc3ccco3)cc12 15.8 µM
CCOC(=O)c1c(C)oc2c1cc(O)c1ccccc12 14.1 µM
COc1ccc(CNc2ncnc3ccc(-c4ccccc4C#N)cc23)c(OC)c1 1 µM
COc1cccc(CNCCc2c[nH]c3ccccc23)c1OCc1ccccc1F 4.47 µM
CC(C)N1CCC(=NNC(=O)c2ccc(Br)o2)CC1 15.8 µM
Cc1cc(C)c(NC(=O)C(C)Sc2nnc(-c3ccco3)n2-c2ccccc2)c(C)c1 (stereo unspecified) 3.55 µM
COC(=O)[C@@H]1C[C@H]1[C@@H](NC(=O)Oc1ccc(F)cc1)c1ccccc1 12.6 µM
C=CCc1cccc2cc(C(=O)N(CC)CC)c(=O)oc12 11.2 µM
CCOc1ccc2[nH]c(=O)c(CN(CCc3ccccc3)C(=O)N3CCOCC3)cc2c1 7.94 µM
Clc1ccccc1NN(Cc1ccncc1)c1ccccc1Cl 0.251 µM
CCN(CC)c1ccc2c(c1)OC(N)=C(C#N)C2c1cccnc1 (stereo unspecified) 0.891 µM
C[C@H]1C=C2C=C[C@H](C)[C@H](CC[C@@H]3C[C@@H](O)CC(=O)O3)[C@H]2[C@@H](OC(=O)[C@@H](C)CCO)C1 12.6 µM
COc1ccc(Oc2ncc3ncc(=O)n(CCc4ccccc4)c3n2)cc1 1.26 µM
O=C1C2CCCN2c2ccc(S(=O)(=O)N3CCOCC3)cc2N1Cc1cccc(C(F)(F)F)c1 (stereo unspecified) 15.8 µM
O=C(CCCCCn1c(=O)[nH]c2ccsc2c1=O)NCc1ccc2c(c1)OCO2 0.631 µM
O=C(CN1C(=O)NC2(CCCCCC2)C1=O)N1CCN(S(=O)(=O)c2ccc(Cl)cc2)CC1 6.31 µM
c1cncc(CNc2ccnc(-c3ccc4c(c3)OCO4)n2)c1 1 µM
COc1cc(-c2nc3ccccn3c2/N=C/c2ccccc2)ccc1O 7.08 µM
Cc1ccc(C(=O)COC(=O)c2ccc3c(c2)C(=O)N(c2cccc4ncccc24)C3=O)cc1C 1.26 µM
O=S(=O)(Nc1ccc(Cc2ccncc2)cc1)c1cccs1 0.355 µM
Oc1ccc(-c2[nH]ncc2-c2ccc(Cl)cc2)c(O)c1 0.562 µM
CCC1(C)Cc2c(sc3nnn(CC(=O)Nc4ccc(C)cc4)c(=O)c23)CO1 (stereo unspecified) 14.1 µM
Cc1ccc(N2C(=O)c3n[nH]c(C)c3C2c2ccccn2)cc1 (stereo unspecified) 14.1 µM
OC(CNCc1ccc(F)cc1)(c1ccc(F)cc1)c1ccc(F)cc1 2 µM
CCNc1ncc2nc(CCc3ccccc3)c(=O)n(-c3ccc(OC)cc3)c2n1 6.31 µM
COc1ccccc1OCCN1C(=O)S/C(=C\c2ccco2)C1=O 14.1 µM
CC1CCCC(C)N1C(=O)c1ccccc1Nc1ccc(SC(F)F)cc1 (stereo unspecified) 10 µM
CCOc1ccc(NC(=S)N(Cc2ccc(N(C)C)cc2)Cc2ccco2)cc1 7.08 µM
CCCC[C@@H]1C[C@H]1C(NC(=O)c1ccco1)c1ccc(C(=O)OC)cc1 (stereo partly specified) 15.8 µM
C=CCn1c(SCc2ccc3c(c2)OCO3)nc2scc(-c3ccco3)c2c1=O 2.82 µM
Cc1ccccc1-c1cncnc1Nc1ccccc1 0.631 µM
COc1ccccc1-c1cc(Nc2ccn[nH]2)ncn1 3.98 µM
CC(C)c1ccc(O)c(NC(=O)c2ncn[nH]2)c1 10 µM
COc1ccc2oc(-c3ccc(C)c(NC(=O)CSc4ccc(Cl)cc4)c3)nc2c1 11.2 µM
COc1cccc(-c2nccc(NCc3ccc(OC)cc3OC)n2)c1 3.16 µM
O=C(N/C(=C/c1ccco1)C(=O)N1CCCCCC1)c1cccs1 14.1 µM

AC50, inactive:
O=C(O)CN(CCN(CC(=O)O)CC(=O)O)CCN(CC(=O)O)CC(=O)O
CCOC(=O)c1cnc2cc(-c3ccc(C(C)(C)C)cc3)nn2c1N
NCCC(=O)NCCc1cnc[nH]1
CCNC(=O)NC1(C(=O)Nc2ccc3c(c2)OCCO3)CCCCC1
O=C(COc1cccc(NC(=O)c2cccc([N+](=O)[O-])c2)c1)c1ccc(Br)cc1
Cc1ccc(/C=N\NC(=O)c2cc(OCC(F)(F)F)ccc2OCC(F)(F)F)cc1
O=C1NCC2(CCN(CCc3ccccc3)CC2)O1
CCN1C(=O)CC(N2CCN(CC(=O)NC(C)C)CC2)C1=O (stereo unspecified)
CCN(CC)CCNC(=O)c1cc(Cl)c(N)cc1OC
O=c1n(CCCN2CCN(c3cccc(Cl)c3)CC2)nc2ccccn12
NS(=O)(=O)c1cc2c(cc1Cl)N[C@@H](CC1CCCC1)NS2(=O)=O
COc1ccc(-c2nsc3c(N4CCCCC4)ncnc23)cc1
CC(=O)N1CCC2(CC1)CCN(c1ccc(-c3ccccc3)cc1)CC2
CC1CCCN(CCCNC(=O)C2CC(=O)N(c3ccc(F)c(Cl)c3)C2)C1 (stereo unspecified)
CCOc1c2ccc(C(=O)NC3CCCc4ccccc43)cc2nn1C (stereo unspecified)
CCCCCCCCCCCCCCC/C=C\[C@H](O)[C@@H](NC(=O)CCCCCCCCCCCCC)OC (tested in a mixture with another compound)
CN(C)/C=N/c1ncc(C(=O)c2ccc3ccccc3c2)s1
COc1ccc(NC(=O)c2ccc3c(=O)n(Cc4ccco4)c(=S)[nH]c3c2)c(OC)c1
Cc1ccc(OCC(=O)NNC(=O)CCC(=O)Nc2ccc(C)cc2C)cc1
CN1CCN2c3ncccc3Cc3ccccc3C2C1 (stereo unspecified)
CCCCCCCCCCCCC/C=C\[C@@H](O)[C@@H](N)CO
CC1=NC(C)(C)Cc2ccccc21
CCOc1ccc(/C(O)=C2/C(=O)C(=O)N(CCOCCO)C2c2cccnc2)cc1 (stereo unspecified)
COCC(=O)N1CCC2(CC1)CN(C(=O)Nc1ccc(OC)cc1)C2
CCS(=O)(=O)N1CCC(C(=O)NCCCN2CCCC2)CC1
N#Cc1cccc(-c2ccc3ncnc(NC4CCNCC4)c3c2)c1
Cc1ccccc1NC(=S)NN1CCN(C)CC1
CC(=O)NCCNc1cc(-c2ccccc2C)ncn1
OC[C@@H]1O[C@@H](n2cnc3c(NC4CCCC4)ncnc32)[C@@H](O)[C@H]1O
CCN(CC)C(=O)c1ccc(O)c(OC)c1
CC(C)n1c(N2CCN(C(=O)Nc3ccccc3)CC2)nc2ccccc21
COc1ccccc1CN1CCC2(CCNCC2)CC1

activity, negative = inhibition, inactive:
O=C(NCCc1ccccc1)c1noc2c1CCc1ccccc1-2 -2.2% [at 2.29 µM]
Clc1cccc(Cl)c1CSc1nnc(/C=C/c2ccccc2)o1 -16.1% [at 11.4 µM]
N=c1ccn2c(n1)O[C@H]1[C@@H](OP(=O)(O)O)[C@H](CO)O[C@H]12 -6.24% [at 11.4 µM]
Oc1c(Br)cc(Br)cc1CN(Cc1cc(Br)cc(Br)c1O)C1CCCCC1 -22.2% [at 11.4 µM]
CC(C)c1ccc(/C=C2\C=C(c3ccc4ccccc4c3)OC2=O)cc1 -9.49% [at 11.4 µM]
CNNCc1ccc(C(=O)NC(C)C)cc1 -12.2% [at 25.6 µM]
Cc1ccc(NC(=O)Nc2ncccc2C)cc1 -13.7% [at 2.29 µM]
O=C(CCN1CCCCC1)c1csc2ccccc12 -13.8% [at 11.4 µM]
C[C@@]12CCC(=O)C=C1CC[C@@H]1[C@@H]2[C@H](O)C[C@]2(C)[C@@H]1CC[C@]2(O)C(=O)CO -8.94% [at 25.6 µM]
Cc1nc2ccccc2nc1SCC(=O)N1CCC(C)CC1 3.87% [at 2.29 µM]
C=CC[C@@H]1C=C[C@H](O/N=C(\C)CCN2CCc3nc(CC)c(CC)cc3C2)[C@H](CO)O1 -75.9% [at 11.4 µM]

Reference: PubChem BioAssay AID1851 (National Center for Advancing Translational Sciences (NCATS), 2009)
